The values that follow come from the supplement of paper PMC10338343.

± gives the standard deviation.

This experiment concerns MILI (PIWIL2) piRISC loaded with piRNA #1 (26 nt). Put plainly: pre-steady-state target cleavage rate (min^-1); guide: piRNA #1 5'p-UGAGGUAGUAGGUUGUAUAGUAUCCA; MIWI and MILI are mouse PIWI proteins and EfPiwi is from a freshwater sponge; tags in brackets are library labels; higher = faster piRNA-guided slicing of the target. To be noted: auxiliary factor: 500 nM mouse GTSF1. The method in brief:
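Cleave-'n-Seq: a transcribed, DNA-blocked target RNA library (0.1 nM) was mixed with 1 nM active affinity-purified piRISC carrying one synthetic guide, with or without 500 nM GTSF1 partner protein, in HEPES–potassium acetate buffer at 33 °C for 0–8 or 0–960 min. Uncleaved targets were sequenced and normalised to depth and to weakly complementary targets. Three trials were pooled, and k3 was capped at 0.0001 min^-1. The pre-steady-state cleavage rate came from a burst-and-steady-state fit.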
As to GGAGACCUAACUUUACAUCCUACUACCUCA, the “pre-steady-state target cleavage rate” value worked out at 0.143 ± 0.025. The same measure for GGAGACCAUAGUAUACUACCUACUACCUCA: 0.131 ± 0.013; for GGAGACCAUACUAUACAACCUAUACCUCA: 0.016 ± 0.0051; for GGAGACCUAUGAUUCAACCUACUACCUCA: 0.0177 ± 0.0042. GGAGAGGACUACUAUACAACCUACUACCUCA: the “pre-steady-state target cleavage rate” value worked out at 0.186 ± 0.016. To GGAGACCAUACUAUUCUACCUACUACCUCA belongs 0.178 ± 0.017; to GGAGACCUAUCUAUAUCAACCUACUACCUCA, 0.00847 ± 0.0035; to GGAGACCUUACUAUACAACCUUCAACCUCA, 0.00437 ± 0.003. For the sequence GGAGACCUAUGUAUACAACCUACAUCCUCA, the “pre-steady-state target cleavage rate” value worked out at 0.00671 ± 0.0026. The same measure for GGAGACCUAUCUUUACAAGCUACUACCUCA: 0.122 ± 0.01. The same measure for GGAGACCUAACUAUAGUACCUACUACCUCA: 0.122 ± 0.022. To GGAGACCUAUGAUAACAACCUACUACCUUCA belongs 0.00428 ± 0.0025; to GGAGACCAUACUAAACAACGUACUACCUCA, 0.0192 ± 0.003; to GGAGACCUAUGUAUACAACCUACUACGACA, 0.0279 ± 0.0061.

On to GGAGACCAUCACUAUACAACCUACUACCUCA, for which the “pre-steady-state target cleavage rate” value is 0.147 ± 0.021.

Regarding GGAGACCUAUGAUAAACAACCUACUACCUCA, the “pre-steady-state target cleavage rate” value was 0.00811 ± 0.0029. The same measure for GGAGACCAAAGUAUACAACCUACUACCUCA: 0.0438 ± 0.0093. To GGAGACCUAUCUAUACAACCUACUAGCUGA belongs 0.00493 ± 0.0036; to GGAGACCUUACUAUACUACCUACUACCACA, 0.173 ± 0.014; to GGAGACCUAUCUUUACAACGUACUACCUCA, 0.00834 ± 0.002.

With GGAGACCUAUGAUAUCAAGCUACUACCUCA, the “pre-steady-state target cleavage rate” value was determined as 0.00559 ± 0.0019. To GGAGACCUAUGUAUACAACCUACUAUCUCA belongs 0.0416 ± 0.0058.

Turning to GGAGACCUAUGAUAUCAUGGUACUACCUCA, the “pre-steady-state target cleavage rate” value is less than 0.0001. With GGAGACCUAUGAUAACAACCUACUUCCUCA, the “pre-steady-state target cleavage rate” value worked out at 0.00353 ± 0.0025.

GGAGACCUAACUAUCAACCUACUACCUCA: the “pre-steady-state target cleavage rate” value is 0.0603 ± 0.014. The same measure for GGAGACCUAUGAUAUGUUCCUACUACCUGCA: less than 0.0001; for GGAGACCUAUGAUUACAACCUACGACCUCA: 0.00452 ± 0.0036; for GGAGACCUAUCUAUACAACCUACUGACCUCA: 0.066 ± 0.012. The same measure for GGAGACCUAUGUAUACAAGCUACUAGCUCA: 0.0122 ± 0.0045; for GGAGACCUAUGAAUACAACCUACUACCUCCA: 0.0129 ± 0.0043; for GGAGACCUAACUAUACUACCUACUUCCUCA: 0.0587 ± 0.013. To GGAGACCUAUGAAUACAACCUACUACCUUCA belongs 0.00676 ± 0.0021; to GGAGACGAUACUAUACAACCUACUACCUACA, 0.178 ± 0.013; to GGAGACCUAUGUUUAGAACCUACUACCUCA, 0.00346 ± 0.0023. With GGAGACCUAAGUAUACAACCUACUAGCUCA, the “pre-steady-state target cleavage rate” value came to 0.0149 ± 0.0043. For the sequence GGAGACCUAACUAUACAGCCUACUACCUCA, the “pre-steady-state target cleavage rate” value is 0.0605 ± 0.018. To GGAGACCUAUGAAUACAACCUACUACCUA belongs 0.00429 ± 0.0026; to GGAGACCUAUGAAUACAACCUACUACUCUCA, 0.00959 ± 0.002. To GGAGACCAUUGAAUACAACCUACUACCUCA belongs 0.0121 ± 0.0038.
